# Among all 16,000 compounds or so, about 2,600 (16%) were called active. Not shown: some 20% with an inconclusive outcome. Calls come from the whole dose curve; as a rule, active = well fitted curve in the direction sought with a large enough effect; inconclusive = small, poorly fitted or top-dose-only effect, or effect the other way; inactive = no such curve, though single readings can be large or run the other way. These entries were drawn from the full list. Some structures have more than one record in an assay (separate samples or runs), and their calls can disagree.
# Target: Cytochrome P450 2D6 (Homo sapiens) (UniProt P10635)
# Sequence (P10635 whole entry, looked up): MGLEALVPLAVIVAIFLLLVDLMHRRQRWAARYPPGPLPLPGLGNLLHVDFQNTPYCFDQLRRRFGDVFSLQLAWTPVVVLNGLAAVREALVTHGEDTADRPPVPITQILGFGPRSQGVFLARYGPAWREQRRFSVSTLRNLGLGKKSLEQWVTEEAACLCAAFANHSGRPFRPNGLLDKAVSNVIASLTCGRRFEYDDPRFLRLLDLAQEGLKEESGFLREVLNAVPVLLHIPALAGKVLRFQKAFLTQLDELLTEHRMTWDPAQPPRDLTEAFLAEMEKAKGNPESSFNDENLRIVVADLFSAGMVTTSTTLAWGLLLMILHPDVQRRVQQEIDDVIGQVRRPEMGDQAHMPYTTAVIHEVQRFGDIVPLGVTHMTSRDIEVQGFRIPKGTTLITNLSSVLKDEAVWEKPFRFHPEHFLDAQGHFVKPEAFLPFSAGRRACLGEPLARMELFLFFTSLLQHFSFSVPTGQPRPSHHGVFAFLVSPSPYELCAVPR
# Assay: Cytochrome panel assay with activity outcomes
# Conditions: recombinant CYP, pro-luciferin dealkylation, luminescence, p450-cyp2d6; series mostly up to 57.1 µM; activity, negative = inhibition: at the top concentration
# % is set by controls: 0 for no effect and ±100 for the full control effect.
Structure (SMILES),"activity, negative = inhibition",AC50
CC[C@](N)(C(=O)O)C(C)C,10.5% [at 11.4 µM] (inactive),
Cn1cc(C(=O)N/N=C/C(Br)=C\c2ccccc2)ccc1=O,-26.6% (inactive),
Cc1ccc(-c2cc(C(F)F)n3ncc(C(=O)Nc4c(C)nn(Cc5c(Cl)cccc5Cl)c4C)c3n2)cc1,-10.1% (inactive),
Cc1ccc(-c2nn3c(C)nnc3c3ccccc23)cc1S(=O)(=O)NCCN1CCOCC1,-18% (inactive),
CCCCCCCCCCCCCCCCCCOC[C@@H](COP(=O)([O-])OCC[N+](C)(C)C)OC,3.16% (inactive),
O=C(CSc1nc2ccccc2c(=O)n1NC(=O)c1ccccc1)c1ccc(Cl)cc1,1.17% (inactive),
CCOC(=O)C1CCCN(C(=O)C2CCN(S(=O)(=O)N3CCC4(CC3)OCCO4)CC2)C1 (stereo not given),22.9% (inactive),
Cc1cc2c(nc1C)CCCN2C[C@H](O)CN1CCCc2nc(-c3ccc(Br)cc3)ccc21,-14.3% [at 11.4 µM] (inactive),3.16 µM (active)
N#CC1=C(SCC(N)=O)NC2=C(C(=O)c3ccccc32)C1c1ccc(Cl)cc1 (stereo not given),-26.9% (inactive),
CCc1c(C(C)O)oc2ccc3c(C)cc(=O)oc3c12 (stereo not given),9.69% (inactive),
C[C@@H]1CC[C@H]2C(=O)N3[C@@H](CC[C@@H](C)[C@@H]3c3ccc(Br)cc3)C(=O)N2[C@@H]1c1ccc(Br)cc1,-14.2% [at 11.4 µM] (inactive),
COc1ccc(N2CCN(Cc3nc4c(c(=O)[nH]c(=O)n4C)n3CCCc3ccccc3)CC2)cc1,-9.2% (inactive),
Clc1ccccc1-c1ccc2ncnc(N3CCNCC3)c2c1,-6.85% (inactive),
Cc1ccc(S(=O)(=O)N(CC(=O)N2CCN(c3ccc(F)cc3)CC2)C2CCCCC2)cc1,-7.36% (inactive),
Cc1cc(C(=O)N/N=C/c2cccc([N+](=O)[O-])c2)c(C)o1,-11.5% (inactive),
CCCC[P+](CCCC)(CCCC)Cc1ccc(NC(=O)[C@@H](Cc2ccc3ccccc3c2)NC(=NC2CCCCC2)NC2CCCCC2)cc1,15.3% (inactive),
O=C(Nc1ccccc1)N[C@H]1C[C@H](C(=O)O)Nc2cc(Cl)cc(Cl)c21,,12.6 µM (active)

Structure (SMILES),"activity, negative = inhibition",AC50
OCC1CCCN(Cc2ccc(-c3ccccc3)cc2)C1 (stereo not given),,0.1 µM (active)
CCOC(=O)/C(C#N)=C1/C=CN(C)C=N1,16.9% (inactive),
Cc1ccc(SC(C)C(=O)NCc2cccnc2)cc1 (stereo not given),-6.56% (inactive),
NC(=O)C1(N2CCCCC2)CCN(C(=O)c2cccn3c(=O)c4cc(Cl)ccc4nc23)CC1,,inactive
COc1ccc(C2=NOC(C(=O)NCCN3CCOCC3)C2)cc1 (stereo not given),2.38% (inactive),
COc1ccc(-c2c[n+]3c4n2CCCCC4=C(c2ccccc2)C3)cc1,,1.78 µM (active)
c1cncc(CNc2ncn[nH]2)c1,5.73% [at 11.4 µM] (inactive),
O=c1nc2ccccc2c2n1CC(CN1CCN(c3cccc(Cl)c3)CC1)N2 (stereo not given),-35.5% (inactive),
O=C(Nc1ccc(Cl)cc1C(F)(F)F)c1ccc(Cl)cc1,,0.282 µM (active)
CCC(=O)O[C@H](CC(=O)O)C[N+](C)(C)C,8.38% (inactive),
CC1(C)C(=O)C(c2ccccc2)=C2CN3C(=O)N(CCc4ccccc4)C(=O)C3(Cc3ccc(C(F)(F)F)cc3)C=C21 (stereo not given),9.81% (inactive),
S=C(NCc1ccco1)N1CCN(Cc2ccco2)CC1,,7.94 µM (active)
Cc1noc(C)c1-c1nc(Nc2ccc(F)cc2)c2ccccc2n1,-9.98% (inactive),
O=C(N/C(=C/c1ccc(Br)cc1)c1nc2ccccc2[nH]1)c1ccco1,,12.6 µM (active)
CCC(C)NC(=O)c1c(C)cc(=O)oc1C (stereo not given),4.71% (inactive),
NC(=O)CN1CCOCCOCCOCCOCCOCC1,-5.95% (inactive),
COc1ccccc1NC(=O)C(C/C=C(\C)Cl)C(C)=O (stereo not given),-14% (inactive),
